Results filed as inconclusive are left out. Calls of active or inactive are those of the source. The call rests on the fitted dose curve; in most records, active means well fitted inhibition curve with a large enough effect; inconclusive means small, poorly fitted or top-dose-only effect; inactive means flat fitted curve, though single readings scatter. Where a SMILES comes first, the peptide text is derived from it.
Assay: Confirmatory screen GU Rhodamine qHTS for Zika virus inhibitors qHTS (AID 1347157); further: nearly all actives have a fitted effect of over 70% in size;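 on activity change, negative = inhibition: plate controls were no-inhibitor wells for no effect and no-enzyme wells for full effect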
Conditions: purified enzyme assay, Rhodamine110 substrate fluorescence, 15 min; series mostly up to 114 µM; activity change, negative = inhibition: at the top concentration
Procedure, shortened: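 Percent inhibition came from the 15-min rise in Rhodamine110 fluorescence (1.5 microM substrate, ~15% conversion), normalized to no-inhibitor and no-enzyme wells and Hill-fitted. Unlinked protease, 25 nM, pH 8.0 Tris buffer; compounds up to 114 microM, 15-min preincubation.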
Potency means the concentration at half of the fitted maximal effect.

| Compound | Potency | activity change, negative = inhibition |
| --- | --- | --- |
| CC(C)CC(c1c(O)c(C=O)c(O)c(C=O)c1O)C1CCC(C)(O)C2CC(C(C)(C)O)CCC12C (stereo unspecified) | 3.41 µM (active) |  |
| O=C(O)CC/C=C\C[C@H]1CO[C@@H](c2ccccc2Cl)O[C@H]1c1ccccc1O | 31.2 µM (active) |  |
| CC1(C)CC[C@]2(C(=O)O)CC[C@]3(C)C(=CCC4[C@@]5(C)CC[C@H](O[C@@H]6O[C@H](C(=O)O)[C@@H](O)[C@H](O)[C@H]6O)C(C)(C)C5CC[C@]43C)C2C1 (stereo partly specified) | 5.84 µM (active) |  |
| Cc1ccccc1-n1nc(-c2c(-c3ccc(F)cc3)nn3c2NC[C@@H](CO)C3)ccc1=O |  | -1.55% (inactive) |
| Cn1cc(-c2c[nH]c3ncnc(N4CCOCC4)c23)cn1 |  | -2.83% (inactive) |
| CSCC[C@H](NC(=O)[C@H](CO)NC(=O)[C@H](CCC(=O)O)NC(C)=O)C(=O)N[C@H](C=O)CC(=O)O (Ac-ESMD-aldehyde) |  | 8.12% [at 22 µM] (inactive) |

Reference: PubChem BioAssay (NCATS)
